Test results as given in PubChem BioAssay (NCI).
Compounds without any hit were thinned out: in the full panel of roughly 83,000, 20% have a hit.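 Percent growth is the endpoint: 0 to 100 indicates growth inhibition (40 means 60% inhibition), 0 means no net growth, and negative values indicate cell death.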 A number with no mark means an inactive call. Calls of active or inactive are those of the source. How the source made its calls: active means growth percent below 10; inactive means the rest.

Experiments:
Test in all cases: NCI-60 one-dose screen, 48 h (100 = growth as untreated, 0 = no growth, -100 = all killed)
Settings in all cases: 10 µM unless noted
[1] = tested on: NCI-H23 lung
[2] = tested on: NCI-H226 lung
[3] = tested on: NCI-H322M lung
[4] = tested on: HOP-62 NSCLC
[5] = tested on: NCI-H460 lung
[6] = tested on: HOP-92 NSCLC
[7] = tested on: NCI-H522 lung
[8] = tested on: A549/ATCC NSCLC
[9] = tested on: 786-0 renal
[10] = tested on: COLO 205 colon
[11] = tested on: DU-145 prostate
[12] = tested on: MALME-3M melanoma
[13] = tested on: MDA-MB-231 breast
[14] = tested on: RXF 393 renal
[15] = tested on: SF-268 CNS
[16] = tested on: SF-295 CNS
[17] = tested on: SF-539 CNS
[18] = tested on: UACC-257 melanoma
[19] = tested on: M14 melanoma
[20] = tested on: K-562 leukemia

SMILES	growth [1]	growth [2] [%]	growth [3] [%]	growth [4] [%]	growth [5]	growth [6]	growth [7]	growth [8] [%]	growth [9]	growth [10]	growth [11]	growth [12]	growth [13]	growth [14]	growth [15]	growth [16]	growth [17]	growth [18]	growth [19]	growth [20]
C=C(CBr)[C@@H]1CC[C@]2(COC(C)=O)CC[C@]3(C)[C@H](CC[C@@H]4[C@@]5(C)CCCNC(C)(C)[C@@H]5CC[C@]43C)[C@@H]12	37.7%	76.9	83.1	67.9	17%	39.3%	31.1%	34.4	45.7%	48.1%	66.3%	71%	65.6%	56%	50.3%	59.5%	49.7%	23.4%	40%	–
O=C1CC(=O)OC(c2ccc([N+](=O)[O-])cc2)O1	43.6%	34.8	51.7	26.5	35.6%	36.9%	-65.5% (active)	33.6	-73.8% (active)	-31% (active)	13.9%	-36.6% (active)	-3.22% (active)	-91% (active)	4.85% (active)	70.3%	-69.9% (active)	-23.6% (active)	-64.4% (active)	–
CC(C)=CCC[C@](C)(O)[C@H]1CC[C@]2(C)[C@@H]1CC[C@@H]1[C@@]3(C)C/C(=C/c4ccccc4)C(=O)C(C)(C)[C@@H]3CC[C@]12C	84.7%	93.7	93.7	92.2	91.1%	78.8%	77.9%	85.1	92.2%	99.9%	85.3%	78.6%	85.5%	95.3%	94.7%	109%	90.4%	104%	96.5%	–
O=C1c2cccc3c(-c4ccc5c(c4)ncn5C4CCCCC4)ccc(c23)C(=O)N1CCO	78.6%	77	91.8	81.9	94.1%	51.1%	73.7%	95.6	95.4%	108%	100%	105%	71.1%	106%	93.9%	81.9%	99%	94.5%	106%	–
COc1ccc2c(c1)oc1c(C)c3c(c(C)c12)C(=O)N(CCN1CCOCC1)C3=O	101%	96.4	90.9	101	101%	106%	29.8%	90.8	102%	109%	107%	100%	86.2%	93.9%	99.5%	110%	100%	93.8%	104%	–
O=C1c2ccccc2C(=O)c2c([N+](=O)[O-])ccc(Cl)c21	89.3%	102	99.7	111	101%	76.5%	59.2%	93.7	96.6%	116%	101%	116%	103%	94.3%	87.4%	116%	99.1%	96.2%	108%	–
CC(C)(C)c1cc(C=O)cc(C(C)(C)C)c1O	112%	97.8	101	106	111%	79.5%	90.7%	101	107%	100%	103%	101%	87.5%	104%	96.6%	112%	102%	102%	101%	–
O=C1Nc2ccccc2/C1=C\c1c(-c2ccccc2)nc2ccccn12	8.45% (active)	57.6	70.1	41.3	24.3%	66.6%	22.3%	47.1	58.7%	31%	63.5%	43.6%	59.2%	26.8%	51.2%	24%	49.6%	87.6%	3.79% (active)	–
COc1cc2c3c(c4c5ccccc5[nH]c4c2c(OC)c1OC)C(=O)N(CCN1CCOCC1)C3=O	63%	69.8	68.2	59.9	18.6%	75.4%	35.4%	45.1	56.2%	56.4%	66%	78.5%	72.4%	48.8%	47.7%	36.5%	63.7%	70.4%	76%	–
Cc1nc2sccn2c1-c1nc2sccn2c1/C=C1/C(=O)Nc2ccccc21	53.4%	63.1	67.1	53.7	20.5%	4.55% (active)	-6.81% (active)	39.5	51.1%	20.1%	48%	50%	44.6%	32.7%	60.9%	-8.95% (active)	16.4%	51.8%	34.2%	–
NNC(=O)c1ccc(-n2nc(-c3ccccc3)c3ccccc32)cc1	87.8%	82.3	74.5	65.2	97.2%	87.2%	79.8%	95.3	–	79.8%	79.7%	90.2%	63.9%	61.7%	64%	75.2%	82.8%	99.5%	77%	84.1%
CN(C)CCC(=O)c1ccc([N+](=O)[O-])cc1	109%	94.8	104	98.6	107%	89.2%	-23% (active)	109	–	107%	108%	104%	100%	108%	112%	103%	96.4%	108%	102%	114%
Brc1ccc2[nH]cc(-c3cncn3CCc3ccccc3)c2c1	37.9%	53.5	74.3	63.4	66.5%	23.4%	51.1%	56.7	–	66.3%	68.1%	65%	65.4%	38.1%	50.3%	37.7%	65.2%	48.3%	53.3%	27.3%
O=C(NO)c1ccc(-n2nc(-c3ccccc3)c3ccccc32)cc1	49.9%	56.4	46.9	29.7	26.6%	62.9%	6.17% (active)	41.7	–	49%	38.4%	57%	40.3%	36.5%	54.7%	80.9%	49.3%	78.5%	57.2%	37.8%
N#CC1C(C#N)C2c3ccccc3C=CN2C1C(=O)c1ccc(Br)cc1 (centres undefined)	91.4%	91.6	96.8	97.7	87.7%	95.8%	88.7%	83.6	–	107%	97.8%	100%	92.2%	105%	95.1%	96.8%	89.3%	103%	104%	99.8%
COc1ccc(C(=O)c2cc(OC)c(OC)c(OC)c2)cc1O	27.7%	84.6	43.7	22.7	2.85% (active)	51.5%	12.4%	17.8	–	41.9%	9.94% (active)	35.2%	24.8%	0.69% (active)	29.3%	-8.79% (active)	-22.1% (active)	69.3%	-3.92% (active)	8.98% (active)
